# Test results as given in the GenesisPotency data set.
# Out of some 500 compounds screened, about 40 (8%) were called active.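 The calls were made as follows: active = mean IC50 below 20 µM in each of the two panels, so potent in both; inactive = the rest.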 Not all results are given here.
# Biological target: T1, Neuropilin-1, Homo sapiens (UniProt O14786)
# T1 sequence (whole entry): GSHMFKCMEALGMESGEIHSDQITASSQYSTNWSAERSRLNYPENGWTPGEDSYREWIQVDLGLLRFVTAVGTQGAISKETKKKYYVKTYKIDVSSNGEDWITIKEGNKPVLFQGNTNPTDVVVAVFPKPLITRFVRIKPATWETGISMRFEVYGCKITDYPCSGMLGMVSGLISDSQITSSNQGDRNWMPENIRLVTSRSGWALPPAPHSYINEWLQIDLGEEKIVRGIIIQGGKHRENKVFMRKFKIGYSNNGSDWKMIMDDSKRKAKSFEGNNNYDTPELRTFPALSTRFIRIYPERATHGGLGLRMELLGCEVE
# Assay: blockers of CendR peptide binding to NRP-1 – biochemical, FP and AlphaScreen panel, dose response (AID 651650)
row,SMILES,outcome
1,Cn1c(=O)c2[nH]c(COc3ccccc3)nc2n(C)c1=O,inactive
